An excerpt weighted towards active compounds, which were near 3.1% of everything screened.
Tau ThT inhib: tau fibrillization inhibition (ThT binding). P10636. Potency, µM (highest dose often 57.4 µM), for inactives: top-dose activity, negative = inhibition, hits mostly inhibitors. 2.1% of 270,000 active. recombinant tau K18 P301L, heparin-induced fibrillization, ThT fluorescence. AID 1460; further: nearly all actives have a fitted effect of over 55% in size
Target sequence (P10636 561-689 P618L limits assumed): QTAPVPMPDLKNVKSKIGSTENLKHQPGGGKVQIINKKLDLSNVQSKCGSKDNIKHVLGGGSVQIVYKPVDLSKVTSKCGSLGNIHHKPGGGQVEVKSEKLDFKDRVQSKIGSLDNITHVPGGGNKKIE
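Heparin-induced fibrillization of the P301L-mutant K18 repeat-domain fragment of human tau was followed by ThT binding in quantitative high-throughput format.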
TR SRC2 fluor cs: Texas Red fluorescence interference in TRb-SRC2 counter-screen; TRb/SRC2 Texas Red total fluorescence interference; Potency, µM (titrated, usually from 106 µM), inactives show at the highest dose fluorescence change, negative = quenching; 0.29% of 280,000 active; active means well fitted curve in either direction with a large enough effect; inconclusive means small, poorly fitted or top-dose-only effect
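Human TRb ligand-binding domain at 0.6 uM with 20 nM Texas Red SRC2 peptide in Tris buffer containing 1 uM T3 and 5% DMSO, incubated with compound 5 h at ambient temperature. Total fluorescence (555/632 nm) calculated as parallel + 2 × perpendicular.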
TRb SRC2 PPI: TRbeta-SRC2 interaction inhibition | P10828 | TRbeta-SRC2 peptide binding, fluorescence polarization; receptor liganded with 1 µM T3 | Potency, µM (doses to about 106 µM), for inactives: at the top dose activity change, negative = inhibition, hits mostly inhibitors | 0.065% of 280,000 active | AID 1469;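 further: plate controls were bound peptide for no effect and peptide without receptor for full effect; nearly all actives have a fitted effect of over 50% in size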
Target sequence (P10828 whole entry, looked up): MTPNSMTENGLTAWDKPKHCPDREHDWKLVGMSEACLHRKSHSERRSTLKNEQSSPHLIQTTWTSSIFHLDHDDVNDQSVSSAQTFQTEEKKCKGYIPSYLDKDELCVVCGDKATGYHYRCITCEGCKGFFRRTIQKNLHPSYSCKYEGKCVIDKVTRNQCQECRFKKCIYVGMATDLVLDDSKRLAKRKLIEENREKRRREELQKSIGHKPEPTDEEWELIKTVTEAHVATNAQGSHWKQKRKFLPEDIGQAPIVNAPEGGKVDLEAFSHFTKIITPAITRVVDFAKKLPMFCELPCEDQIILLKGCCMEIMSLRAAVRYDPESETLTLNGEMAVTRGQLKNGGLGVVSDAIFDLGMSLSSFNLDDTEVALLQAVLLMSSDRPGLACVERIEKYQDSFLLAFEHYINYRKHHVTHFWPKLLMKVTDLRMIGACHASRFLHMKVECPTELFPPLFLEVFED
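Decrease in fluorescence polarization of 20 nM Texas Red SRC2 coactivator peptide flagged inhibition of its binding to 0.6 uM TRb LBD; 1 uM T3 included, incubation 5 hr, ex 555/em 632 nm.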
Tau fluor counter: counter-screen for tau fibril formation inhibitors | tau K18 P301L Alexa594 fluorescence, heparin fibrillization | Potency, µM (series often up to 57.7 µM), for inactives: top-dose activity change, negative = decrease | 0.93% of 280,000 active | AID 1463; further: nearly all actives have a fitted effect of over 55% in size
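Human tau K18 P301L (15 uM unlabeled, 0.24 uM Alexa 594-labeled) in 100 mM sodium acetate pH 7 with 20 uM heparin, 6 hr at 37 C. ThT 30 uM added, 1 hr ambient; Alexa 594 FP and total fluorescence read at 555/632 nm.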
RGS12 GoLoco inh: inhibitors of human Gai1-RGS12 GoLoco interaction (red fluorophore); P63096; AID 880; 0.44% of 230,000 active; Potency, µM (highest dose often 61.6 µM), without a hit: at the highest dose activity, negative = inhibition, actives largely listed as inhibitors; Gai1:RGS12 GoLoco peptide FP, rhodamine, 10 min; active means well fitted inhibition curve with a large enough effect, not every such curve was filed as active; inactive means no such curve, though single readings can be large or run the other way; further: nearly all actives have a fitted effect of over 30% in size
Tau fibril FP: blocks human tau fibril formation measured by polarization | Potency, µM (series often up to 57.7 µM), for the others: at the highest dose activity, negative = inhibition, actives largely listed as inhibitors | 0.39% of 280,000 active | K18 P301L tau heparin fibrillization, Alexa594 FP, 6 h | P10636; further: nearly all actives have a fitted effect of over 55% in size
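Human K18 P301L fragment (15 uM unlabeled plus 0.24 uM Alexa 594-labeled) in 100 mM sodium acetate pH 7 with compound, aggregation induced by 20 uM heparin for 6 hr at 37 C. ThT (30 uM) added for 1 hr, then Alexa 594 FP read.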
An asterisk follows results filed as active; ? = inconclusive; · = no result given; ! = a repeat was not active; [ ] = remark or other dose. Unless noted, the call rests on the fitted dose curve; in most records, active means well fitted curve in the direction sought with a large enough effect; inconclusive means small, poorly fitted or top-dose-only effect, or another doubt; inactive means no such curve, though single readings can be large; an effect the other way counts as inactive or inconclusive. Unless noted, on the % scale 0 is the no-effect control and ±100 the full control effect; potency means the concentration at half of the fitted maximal effect.

SMILES | Tau ThT inhib | TR SRC2 fluor cs | TRb SRC2 PPI | Tau fluor counter | RGS12 GoLoco inh | Tau fibril FP
COc1ccc(NC(=O)/C=C2\SC(=O)NC2=O)cc1 | ? | -4% | 2% | -2% | 8% | -1%
Cc1cccc2c1c1ccc3c(c1n2C)C(=O)C=CC3=O | 3.5µM* | -1% | 2% | 4µM*[quencher] | -24% | 8.9µM*
O=C(NCc1ccc(N2CCCC2=O)cc1)Nc1cccc(Cl)c1 | 4% | -1% | 12% | -6% | 4% | -6%
O=S(=O)(Nc1ccc(Cl)cc1)c1cccc(S(=O)(=O)c2ccc(Cl)c(Cl)c2)c1 | 10% | -1% | -1% | ? | · | 11µM*
Cn1nc(C(C)(C)C)cc1NC(=O)Nc1cc(Cl)cc(Cl)c1 | -9% | -5% | 4% | 7.1µM*[quencher] | -16% | 25µM*
COc1cccc(NC(=O)Nc2cc(-c3cn4cccnc4n3)ccc2OC)c1 | ? | -11% | 10% | 20µM*[quencher] | · | -4%
CCc1ccc(NC(=O)CC2C(=O)NCCN2C(=O)c2ccccc2OC)cc1 (centres undefined) | -18% | 8.9µM*[quencher] | -13% | -24% | · | -4%
COc1cccc(NC(=O)Nc2nnc(CC(=O)Nc3ccccc3)s2)c1 | -3% | -1% | 7% | ? | 4% | 13µM*
N#Cc1c(/N=C/c2ccco2)sc2c1CCCCC2 | 4.5µM* | 0% | -1% | -23% | 4% | -10%
O=C(O)CCCCCNS(=O)(=O)c1cccc2nsnc12 | -10% | -8% | 1% | -10% | 2% | 1%
CCOc1ccc(CNc2cccc(SC)c2)cc1 | 16µM* | -3% | -9% | -31% | 18% | -37%
CC(=O)c1ccc(NC(=O)C2CC(=O)N(Cc3ccccc3)C2)cc1 (centres undefined) | 8.9µM* | 0% | -7% | -17% | -6% | -1%
CS(=O)(=O)N(CC(=O)NCc1ccc2c(c1)OCO2)C1CCCCC1 | -4% | 1% | 9% | 1% | 10% | 0%
CCOC(=O)CC1C(=O)NCCN1c1nc2ccc(C)cn2c(=O)c1/C=C1\SC(=S)N(CC(C)C)C1=O (centres undefined) | ? | 5% | 2% | -10% | 168% | 2%
Cc1ccc(/C=c2\s/c(=C(/C#N)C(=O)N3CCCC3)n(Cc3ccco3)c2=O)s1 | 16µM* | -12% | 1% | ? | 70% | -12%
Oc1c(/C=N/c2ncn[nH]2)ccc2ccccc12 | 28µM* | -12% | -10% | -27% | -8% | ?
COc1ccc(C2NC(=O)NC3=C2CCc2ccccc23)cc1 (centres undefined) | 25µM* | -1% | -1% | -19% | -19% | ?
N#C/C(=C(/O)COC(=O)CSc1ccc2ccccc2c1)c1nc2ccccc2[nH]1 | -15% | -14% | 0% | ? | 55% | -2%
CC(=O)Nc1ccc(Nc2cc(C(C)C)nc3c(-c4ccccc4)c(C)nn23)cc1 | ? | -5% | -9% | 13µM*[quencher] | -1% | ?
Cc1ccc[n+](-c2nc([O-])sc2/C=N/Nc2ccc([N+](=O)[O-])cc2)c1 | 14µM* | -6% | -1% | -24% | 1% | -4%
CC(C)CCn1c(O)c(N=Nc2ccccn2)c2ccccc21 | ? | -3% | 5% | -28% | 7% | -14%
CC1(c2nnc(-c3ccc(F)cc3)o2)CC(c2cccc(Cl)c2)=NO1 (centres undefined) | -7% | 1% | -9% | -16% | -2% | -3%
O=C(Nc1ccccc1)N1CCc2ccccc2C1 | 11% | 1% | -16% | -1% | -9% | -5%
CC1=C(C(=O)Nc2ccccc2)C(c2ccc(C)o2)n2c(s/c(=C\c3ccco3)c2=O)=N1 (centres undefined) | 13µM* | 4% | -1% | ? | 73% | ?
COCC(=O)N(Cc1ccco1)c1nnc(C2CCOC2)s1 (centres undefined) | -9% | 0% | -7% | -8% | 5% | 4%
SMILES | Tau ThT inhib | TR SRC2 fluor cs | TRb SRC2 PPI | Tau fluor counter | RGS12 GoLoco inh | Tau fibril FP
CCn1c(-c2ccccc2O)n[nH]c1=S | -1% | 0% | 0% | 0% | 9% | 1%
O=C(COc1ccccc1)NC1=NCCS1 | -16% | -4% | -13% | -8% | 8% | -5%
CCS(=O)(=O)N1CCC(C(=O)N2CCc3ccccc3C2)CC1 | ? | -5% | 5% | 16µM*[quencher] | · | ?
COc1cc(O)cc(O)c1 | · | 0% | 9% | · | · | ·
O=C(/C=C/c1ccc(S(=O)(=O)N2CCOCC2)cc1)NC(=S)Nc1ccc(N2CCOCC2)cc1 | 25µM* | -2% | -12% | ? | -7% | 7%
O=C(NC1CC1)c1sc2cc([N+](=O)[O-])ccc2c1Cl | ? | 5% | 1% | -15% | 4% | 5%
CC1CCN(c2ccc(NC(=O)c3ccccc3[N+](=O)[O-])cc2)CC1 | -20% | 1% | 4% | -22% | 36% | -3%
COc1ccc2nc(Nc3nc4cc5c(cc4s3)OCO5)sc2c1 | 2.8µM* | -1% | 1% | 7.9µM*[quencher] | -4% | 2%
COc1cc(O)c2c(c1)C(=O)c1cc(C)cc(O)c1C2=O | ? | -3% | -11% | -17% | -6% | -4%
Cc1ccc(O)c(NC2=C(Cl)C(=O)N(Cc3ccccc3)C2=O)c1 | 13µM* | -3% | -4% | ? | 0% | ?
COc1ccc(S(=O)(=O)c2c(SC)nn(CC(=O)Nc3ccc(C)c(Cl)c3)c2N)cc1 | 7% | -2% | -2% | ? | · | 25µM*
Cc1ccccc1N1C(=O)C(Cl)=C(N2CCN(c3ccccc3)CC2)C1=O | 16µM* | -1% | 4% | ? | -12% | ?
COc1cc(/C=C2/S/C(=N/S(=O)(=O)Cc3ccccc3)NC2=O)c([N+](=O)[O-])cc1OC | ? | 3% | -7% | -10% | 25µM* | -6%
CCOC(=O)C1CCN(C(=O)c2ccc3c(c2)sc2nc(-c4ccc(OC)cc4)cn23)CC1 | -4% | 316µM*[quencher] | -22% | 1% | · | -1%
COc1cc(OC)c2c(-c3cccc(-c4ccc(CO)cc4)c3)cc(=O)oc2c1 | -25%[81.4 µM] | -4% | 7% | ? | 2%[88.7 µM] | -8%[81.3 µM]
Cc1nn(-c2ccccc2)c2c1C(c1ccc(O)c(O)c1)N1C(=N2)C(Nc2ccccc2)=Nc2ccccc21 (centres undefined) | ? | 0% | 4% | 14µM*[quencher] | 4% | -10%
S=C(Nc1ccc2cn[nH]c2c1)Nc1ccccc1Cl | 14µM* | 2% | 6% | ? | -6% | -15%
O=C(NC(=S)Nc1ccc(CN2CCOCC2)cc1)c1ccc(-c2ccc(Cl)cc2)o1 | -3% | 0% | -3% | -13% | 3% | -13%
CCOc1cccc(NC(=O)CSc2ncc(-c3ccccc3)[nH]2)c1 | ? | 0% | 5% | ? | · | 1%
COc1ccc(C(=O)Oc2ccc(C(c3c(C)[nH][nH]c3=O)c3c(C)[nH][nH]c3=O)cc2OC)cc1 | -19% | -2% | 2% | -4% | · | -1%

Source: PubChem BioAssay
